In PubChem BioAssay (NCI):
The panel holds about 79,000 compounds, 15% with a hit somewhere; the sample as a whole holds those more often. Activity calls are given as the source filed them. Cut-off read from the data, not from the text of the source: active = growth inhibition above about 70%; inactive = the rest.

Tests used:
[1] = NCI Yeast Anticancer Drug Screen. Data for the rad50 strain (AID 155);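 note: 0% = growth of vehicle-only cultures of the same strain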; conditions: S. cerevisiae rad50 strain growth inhibition; at 50.0 µM; active compounds read high
Method in brief: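 DNA repair mutant yeast, compound exposure, growth read-out; inhibition is taken relative to vehicle.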

[2] = NCI Yeast Anticancer Drug Screen. Data for the mec2-1 strain (AID 157); conditions: S. cerevisiae mec2-1 strain, at 50.0 µM, active compounds read high
Method in brief: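 Vehicle-treated cultures served as reference for growth inhibition of compound-exposed mec2-1 yeast.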

[3] = NCI Yeast Anticancer Drug Screen. Data for the sgs1 mgt1 strain (AID 161);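 note: 0% = growth of cultures given vehicle only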; conditions: S. cerevisiae sgs1 mgt1 strain, at 50.0 µM, active compounds read high
Method in brief: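 Mutant yeast exposed to compound; growth scored against vehicle-only wells.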

[4] = NCI Yeast Anticancer Drug Screen. Data for the cln2 rad14 strain (AID 165);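 note: 0% = growth equal to vehicle treated cultures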; conditions: S. cerevisiae cln2 rad14 strain, at 50.0 µM, active compounds read high
Method in brief: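 Each compound was tested on cln2 rad14 yeast. Inhibition of growth was calculated against vehicle-exposed controls.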

[5] = NCI Yeast Anticancer Drug Screen. Data for the bub3 strain (AID 167); conditions: S. cerevisiae bub3 mutant strain, at 50.0 µM, active compounds read high
Method in brief: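 In this screen, a yeast mutant lacking normal mitotic checkpoint function is challenged with compound. Relative growth versus vehicle gives the inhibition value.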

[6] = NCI Yeast Anticancer Drug Screen. Data for the mlh1 rad18 strain (AID 175); conditions: S. cerevisiae mlh1 rad18 strain growth inhibition; at 50.0 µM; active compounds read high
Method in brief: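 Vehicle-treated cultures served as the reference for growth inhibition in a yeast strain carrying DNA damage repair alterations exposed to each compound.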

Measured: growth inhibition

Cc1ccc(N=C2SC(c3ccc(C)cc3)(c3ccc(C)cc3)c3ccccc32)cc1
inactive: [1] -35% | [2] 11.2% | [3] -3.9% | [4] -4.75% | [5] -7.15% | [6] -16.1%

CCCCCC(=O)O
inactive: [1] -20.2% | [2] -7.1% | [3] -42.1% | [4] 26.9% | [5] -38.9% | [6] 16.8%

COc1cc([N+](=O)[O-])ccc1P(=O)(O)O
inactive: [1] 2% | [2] -5.65% | [3] -1.4% | [4] -4.35% | [5] -9.95% | [6] 14.1%

CCOC(=O)C(Cc1ccccc1)Nc1c(Cl)c(=O)oc2ccc(C)cc12 (configuration not stated)
inactive: [1] 18.6% | [2] -3.2% | [3] 32.7% | [4] 26.9% | [5] -16.4% | [6] 19.6%

CC(=O)O[C@H]1CC[C@@]2(C)[C@@H](CC[C@@H]3[C@@H]2CC(=O)[C@]2(C)[C@@H]4[C@H](C[C@@H]32)O[C@]2(CC[C@@H](C)CO2)[C@H]4C)C1
inactive: [1] -11.7% | [2] -12.2% | [3] -11.8% | [4] -13.2% | [5] -34.6% | [6] 2.3%

O=C(O)/C=C\C(=O)Nc1ccccn1
inactive: [1] -30.6% | [2] -43.8% | [3] -52.7% | [4] -2.65% | [5] -44.9% | [6] -21.4%

O=C(O)c1ccc(OS(=O)(=O)c2ccccc2)cc1
inactive: [1] 26.5% | [2] 8.1% | [3] 39.7% | [4] 22.4% | [5] 46.9% | [6] 16.3%

COC(=O)c1[nH]c(=O)c(C#N)c(C(=O)OC)c1C(=O)c1cccnc1
inactive: [1] 2.95% | [2] -3.55% | [3] -5.2% | [4] 18.7% | [5] -17.4% | [6] 25.6%

COc1ccc2c(c1)c(=O)c1ccccc1n2/C=C/C(=O)O
inactive: [1] -6% | [2] -14.8% | [3] -8.9% | [4] 3.75% | [5] -3.05% | [6] 2.25%

COC(=O)CSSCc1ccccc1
inactive: [1] 3.5% | [2] 1.5% | [3] 3.65% | [4] -26.1% | [5] -28.1% | [6] 6.35%

Cn1c(=O)nc2n(C)c3ccccc3cc-2c1=O
inactive: [1] 9.95% | [2] -12.4% | [3] -3.95% | [4] -6.85% | [5] -12.7% | [6] 1.8%

N#CC(C(=O)CCC(=O)C(C#N)c1c(Cl)cccc1Cl)c1c(Cl)cccc1Cl (configuration not stated)
inactive: [1] -18.3% | [2] 7.3% | [3] -12.5% | [4] -41.5% | [5] 6.55% | [6] -11.1%

CC[CH2][Sn]([CH2]CC)([O]C(=O)c1cccnc1SC)[O][Sn]([CH2]CC)([CH2]CC)[O]C(=O)c1cccnc1SC
active: [1] 88.5% | [2] 90% | [3] 90.8% | [4] 88.9% | [5] 89.1% | [6] 82.1%

O=C1C(SCCO)=C(SCCO)C(=O)c2[nH]cnc21
inactive: [1] 13.8% | [2] -10.4% | [3] 6.5% | [4] -0.85% | [5] 6.8% | [6] 4.15%

O=CNc1ncccn1
inactive: [1] -6.95% | [2] 1.3% | [3] 7.25% | [4] -2.05% | [5] -2.2% | [6] -7.75%

O=C(NC(Cc1ccccc1)C(=O)O)Oc1ccc2ccccc2c1 (configuration not stated)
inactive: [1] 2.9% | [2] 8.25% | [3] 6.1% | [4] -0.95% | [5] -4.8% | [6] -5.2%

C/C(CC(=O)Nc1cc(Cl)c(Cl)cc1Cl)=N\NC(N)=O
inactive: [1] 28.8% | [2] 11.7% | [3] 1.55% | [4] 24.4% | [5] 30.3% | [6] 19.4%

CC(C(=O)c1ccncc1)c1ccccn1 (configuration not stated)
inactive: [1] 1.85% | [2] 6.65% | [3] -25.4% | [4] -18.9% | [5] -12.9% | [6] 3.5%

CCc1nc(N)nc(N)c1-c1ccc2c(c1)nnn2C
inactive: [1] 19.9% | [2] 14.8% | [3] 9.05% | [4] -9.75% | [5] 11.6% | [6] 17.9%

Clc1ccccc1CSc1cnnc(Cl)c1SCc1ccccc1Cl
inactive: [1] 28.6% | [2] 12.2% | [3] 31.6% | [4] 39.6% | [5] 5.2% | [6] 21.9%

COc1cc(C)c(C2NC(=O)c3ccccc3N2)cc1C (configuration not stated)
inactive: [1] 10.1% | [2] 2.8% | [3] -10.1% | [4] 17.4% | [5] -2.55% | [6] -4.55%

CC1=Nc2ccccc2N2C1=CC1=C(C(=O)c3cc4ccccc4cc3C1=O)C2C (configuration not stated)
inactive: [1] 16.4% | [2] 6.65% | [3] 5.75% | [4] 24.2% | [5] -5.2% | [6] 24.4%

CC(CCl)CC#N (configuration not stated)
inactive: [1] -5.6% | [2] -19.1% | [3] 7.9% | [4] 13.1% | [5] -10% | [6] -1.1%

Clc1cnc(Oc2ccccc2)c2ccccc12
inactive: [1] 2.3% | [2] -22.2% | [3] -10.2% | [4] -37.4% | [5] -1.5% | [6] -9.35%

COc1ccc(N=C(N)N2CCCc3ccccc32)cc1
inactive: [1] -5.25% | [2] 17.9% | [3] 0.55% | [4] -84.9% | [5] 1.4% | [6] 0.4%

COc1cc(/C=N/NC(N)=O)cc(OC)c1O
inactive: [1] -0.6% | [2] -11.8% | [3] -34.4% | [4] -14.6% | [5] 33.3% | [6] -4.75%

N#Cc1ccc(Br)cc1
inactive: [1] 7.95% | [2] -3.45% | [3] 16.6% | [4] -19.9% | [5] -6.2% | [6] 18.1%

CCC(=O)c1ccc(OC(C)=O)cc1
inactive: [1] 36% | [2] -4.75% | [3] -4.85% | [4] -23.4% | [5] 5.7% | [6] 4.65%

Cc1ccc(NC(=O)COc2ccccc2)c(C)c1
inactive: [1] 4.35% | [2] 19.9% | [3] 15.9% | [4] -4.25% | [5] 28.3% | [6] 28.4%

CC1CCCC2(C1)OCC(O)CO2 (configuration not stated)
inactive: [1] 23.2% | [2] -2.2% | [3] 8.8% | [4] 12.8% | [5] 7.65% | [6] 10.2%

C(CC1CCNCC1)CC1CCNCC1
inactive: [1] -39.7% | [2] -19.1% | [3] -20.3% | [4] -23.8% | [5] 12.2% | [6] -64.7%

O=c1/c(=c2\c(=O)c3cccc4cccc2c43)c2cccc3cccc1c32
inactive: [1] -10.2% | [2] 24.9% | [3] -0.4% | [4] -34% | [5] -9.05% | [6] -18.1%

CN(C)c1ccc(-c2cccc[n+]2C)cc1
inactive: [1] -12.8% | [2] 12.2% | [3] 3.05% | [4] 3.25% | [5] 0.1% | [6] 25.7%

COC(=O)c1nnn(-c2ccc(Cl)cc2Cl)c1N
inactive: [1] -6.35% | [2] -18% | [3] -14.6% | [4] 6.3% | [5] -19.3% | [6] 14%

CC(C)(C)C1CCC2c3c([nH]c4ccccc34)C3C(=O)N(c4ccccc4[N+](=O)[O-])C(=O)C3C2C1 (configuration not stated)
inactive: [1] -16.9% | [2] -24.1% | [3] -18.6% | [4] 4.8% | [5] -15.3% | [6] -26.6%

OC1C(OCc2ccccc2)OC(COCc2ccccc2)C(OC2OC(COCc3ccccc3)C(OCc3ccccc3)C(OCc3ccccc3)C2OCc2ccccc2)C1OCc1ccccc1 (configuration not stated)
inactive: [1] -2.1% | [2] -9.85% | [3] -13.8% | [4] -8.65% | [5] -3.3% | [6] -3.6%

CCOc1c(N=Nc2cccc([N+](=O)[O-])c2)c(C)nn1C(N)=S
inactive: [1] -42.2% | [2] -34.1% | [3] -7.85% | [4] -28.9% | [5] -3.35% | [6] -16%
